# Most compounds without a hit are left out; they make up all but 6.7% or so of the library.
# Pf Dd2 growth = inhibitors of Plasmodium falciparum Dd2 growth | P. falciparum Dd2 growth, SYBR Green, 72 h; stronger effect = lower value | activity change, % at 10 µM | 2.3% of 94,000 active | AID 1159554; in the data active means activity change below about -80%; inconclusive means no clear call, values can overlap the other calls
# C diff HTS = C. difficile growth inhibition | Clostridium difficile clinical isolate growth, OD600, 24 h; stronger effect = lower value | growth activity, negative = inhibition, % at 16 µg/mL (by protocol) | 0.25% of 86,000 active | AID 1259249;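 active means mean growth activity at or below -80% and every replicate also at or below -80%; inconclusive means mean at or below -80% but some replicate above -80%; inactive means mean growth activity above -80%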;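 further: 0% = DMSO wells and -100% = levofloxacin 16 µg/mL wells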
# T cruzi growth-1 = T. cruzi proliferation inhibition. 5.9% of 77,000 active. T. cruzi beta-gal in NIH3T3, GalScreen luminescence, 90 h. inhibition, % at 8.34 µM. AID 624255;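 active means mean inhibition above about 93%, with at least 55% of replicates each passing it, limit read from the data, passing the limit was not always enough; inconclusive means only one of those two conditions holds; inactive means neither condition holds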
# T cruzi growth-2 = blocks T. cruzi growth in NIH3T3 host cells | shares compounds with T cruzi growth-1 | T. cruzi beta-gal in NIH3T3, GalScreen luminescence, 90 h | inhibition, % at 8.35 µM | 72% of 5,600 active | AID 651739;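 active means mean replicate inhibition above about 95% and at least 55% of replicates individually reaching it, limit read from the data; inconclusive means only one of the two criteria is met; inactive means neither criterion is met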
# T cruzi growth-3 = blocks T. cruzi growth in NIH3T3 host cells; shares compounds with T cruzi growth-1; T. cruzi beta-gal in NIH3T3, GalScreen luminescence, 90 h; inhibition, % at 2.09 µM; 21% of 5,600 active;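 active means mean inhibition above about 95%, with at least 55% of replicates also reaching it, limit read from the data; inconclusive means meets just one of the two conditions; inactive means meets neither condition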;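 further: plate controls were neutral control median for no effect and positive control median for full effect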
# NIH3T3 tox = kills mouse NIH/3T3 fibroblasts; shares compounds with T cruzi growth-1; NIH/3T3 viability, CellTiter-Glo ATP luminescence, 90 h; cytotoxicity (signal decrease), % at 8.35 µM; 14% of 5,600 active; AID 651742;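 active means mean signal decrease across replicates above about 35% based on untreated-well scatter, with enough replicates individually passing, limit read from the data; inconclusive means no rule stated though some were filed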;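 further: 0% = median of neutral control wells and 100% = median of positive control wells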
# 3T3 cytotox 2 = kills mouse NIH/3T3 fibroblasts; shares compounds with T cruzi growth-1; NIH/3T3 viability, CellTiter-Glo ATP luminescence, 90 h; inhibition, % at 24.9 µM; 56% of 5,600 active; AID 651744;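 active means mean loss of cell viability signal at or above a set limit, and enough replicates individually reaching it; inconclusive means meets only the mean limit or only the replicate share; inactive means meets neither condition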;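 further: 0% = median of neutral control wells and 100% = median of positive control wells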
# * marks the source's active call; other numbers are inactive results; ? = inconclusive; . = no result shown.
SMILES,Pf Dd2 growth,C diff HTS,T cruzi growth-1,T cruzi growth-2,T cruzi growth-3,NIH3T3 tox,3T3 cytotox 2
CO[C@H](CN(C)Cc1ccc(-c2ccccn2)cc1)[C@@H](C)CN(C(=O)Nc1ccc(F)cc1)[C@H](C)CO,-31.3,.,89.7,.,.,.,.
O=C(Nc1ccccc1)N1CCCCN2[C@H](C1)[C@@H](c1ccc(Br)cc1)[C@@H]2CO,26.6,4.9,52.9,.,.,.,.
COc1ccc(-c2ccc([C@@H]3[C@@H](C#N)N(C(=O)C4CC4)[C@H]3CO)cc2)cc1,-34.7,-4.2,79.6,.,.,.,.
COc1ccc(C#Cc2cnc3c(c2)C(=O)N([C@@H](C)CO)C[C@@H](C)[C@H](CN(C)C(=O)Nc2cccc(OC)c2)O3)cc1,-1.3,-9.0,?,109.7*,88.8,1.8,8.9
C[C@@H]1CCCCO[C@@H](CN(C)C(=O)Nc2ccccc2)[C@H](C)CN([C@@H](C)CO)C(=O)c2cc(NC(=O)c3ccncc3)ccc2O1,-7.3,11.2,17.8,.,.,.,.
COc1ccc2c3c(n(C)c2c1)[C@@H](CO)N(C(=O)CN1CCOCC1)CC31CN(C(C)=O)C1,44.7,6.3,.,.,.,.,.
O=C(Nc1ccccc1)N1CCCCN2[C@@H](CO)[C@H](c3ccc(-c4ccccc4)cc3)[C@@H]2C1,-43.6,28.6,99.2*,91.2,73.7,43.6*,102.8*
CN1C(=O)c2cc(NC(=O)c3cccc(F)c3)ccc2OC[C@H]2O[C@@H](CC(=O)N3CCc4ccccc4C3)CC[C@H]21,-2.1,-7.0,103.7*,96.7*,26.5,23.7,37.6*
CCNC(=O)C[C@H]1CC[C@H]2[C@H](COc3ccc(NC(=O)c4ccc(C(F)(F)F)cc4)cc3C(=O)N2C)O1,4.0,1.9,19.5,.,.,.,.
COc1ccc(S(=O)(=O)N(C)C[C@@H]2Oc3ccc(NC(=O)CCN4CCOCC4)cc3C(=O)N([C@H](C)CO)C[C@@H]2C)cc1,-4.9,.,-20.9,.,.,.,.
Cc1ccccc1S(=O)(=O)N1CCCCN2[C@@H](CO)[C@@H](c3ccc(-c4ccccc4)cc3)[C@@H]2C1,-75.3,0.6,55.3,.,.,.,.
C/C=C/c1ccc2c(c1)O[C@@H](CN(C)C(=O)c1ccc3c(c1)OCO3)[C@@H](C)CN([C@@H](C)CO)S2(=O)=O,-25.3,2.8,27.8,.,.,.,.
C[C@H](CO)N1C[C@H](C)[C@H](CN(C)CC2CC2)OCCCC[C@H](C)Oc2ccc(NC(=O)Nc3ccc(F)cc3)cc2C1=O,-75.7,.,85.4,.,.,.,.
C[C@@H]1CCCCO[C@@H](CN(C)Cc2ccccc2)[C@@H](C)CN([C@@H](C)CO)C(=O)c2cc(NS(=O)(=O)c3ccc(Cl)cc3)ccc2O1,-44.5,11.1,?,95.2*,108.5*,5.5,104.1*
C[C@@H]1CCCCO[C@H](CN(C)C(=O)Nc2ccccc2)[C@@H](C)CN([C@H](C)CO)C(=O)c2cc(NC(=O)Cc3ccccc3)ccc2O1,-11.8,.,-6.8,.,.,.,.
O=C(NCc1ccccc1)[C@H]1[C@H](CO)[C@H]2Cn3c(cccc3=O)[C@@H]1N2C(=O)CC1CC1,7.1,-1.0,11.7,.,.,.,.
COc1ccc2c3c([nH]c2c1)[C@H](CO)N(C(=O)c1ccccc1)CC31CCN(C(=O)Nc2cccc(F)c2)CC1,-78.2,-13.5,.,.,.,.,.
CNC[C@@H]1Oc2cc(C#Cc3ccccc3)ccc2S(=O)(=O)N([C@H](C)CO)C[C@H]1C,-66.0,24.4,.,.,.,.,.
Cc1ccccc1-c1ccc([C@@H]2[C@H]3CN(S(=O)(=O)c4cn(C)cn4)CCCCN3[C@H]2CO)cc1,-21.2,-5.8,125.9*,51.0,27.0,0.9,26.3*
CN(C)CC(=O)N1C[C@@H]2N[C@H](C1)C2c1ccc(-c2ccncc2)cc1 (stereo partly specified),-75.6,-1.8,.,.,.,.,.
C/C=C/c1cnc2c(c1)C(=O)N([C@H](C)CO)C[C@@H](C)[C@H](CN(C)S(=O)(=O)c1cn(C)cn1)O2,30.8,-2.0,.,.,.,.,.
CCCN(C)C[C@H]1OCCCC[C@@H](C)Oc2ccc(NS(=O)(=O)c3ccc(F)cc3)cc2C(=O)N([C@H](C)CO)C[C@@H]1C,0.4,-5.6,-9.2,.,.,.,.
CCCC(=O)Nc1ccc2c(c1)OC[C@H](C)N(C(C)=O)C[C@H](C)[C@@H](OC)CN(C)C2=O,2.1,0.9,.,.,.,.,.
CCC(=O)NC[C@@H]1[C@@H](c2ccc(C3=CCCCC3)cc2)[C@@H](CO)N1CC1CC1,-65.1,12.2,.,.,.,.,.
C[C@H](CO)N1C[C@H](C)[C@@H](CN(C)Cc2ccncc2)Oc2cc(-c3ccccc3F)ccc2S1(=O)=O,-16.5,8.6,114.2*,96.0*,100.3*,59.3*,97.8*
SMILES,Pf Dd2 growth,C diff HTS,T cruzi growth-1,T cruzi growth-2,T cruzi growth-3,NIH3T3 tox,3T3 cytotox 2
C[C@H](CO)N1C[C@H](C)[C@H](CN(C)Cc2ccc3c(c2)OCO3)Oc2ccc(NS(=O)(=O)c3cn(C)cn3)cc2CC1=O,19.9,-2.5,-26.4,.,.,.,.
C/C=C/c1ccc([C@H]2[C@@H](CNC(C)C)N(C(=O)c3ccccn3)[C@H]2CO)cc1,3.0,-3.4,17.4,.,.,.,.
Cc1ccc(S(=O)(=O)Nc2ccc3c(c2)C(=O)N([C@@H](C)CO)C[C@@H](C)[C@@H](CN(C)C(=O)Nc2ccc(C(F)(F)F)cc2)OCCCC[C@@H](C)O3)cc1,-39.6,6.2,98.0*,104.3*,111.9*,21.6,12.9
O=C([C@@H]1[C@@H](CO)[C@@H]2Cn3c(ccc(-c4ccccc4F)c3=O)[C@H]1N2C(=O)C1CCC1)N1CCOCC1,5.3,-2.7,54.5,.,.,.,.
C[C@@H]1CN([C@@H](C)CO)C(=O)c2cc(NS(=O)(=O)c3ccc(Cl)cc3)ccc2O[C@H]1CN(C)Cc1ccc(-c2ccccc2)cc1,19.1,11.0,109.4*,105.6*,80.4,-2.3,104.2*
O=C(Nc1ccccc1)N1CCCCN2[C@H](C1)[C@@H](c1ccc(C#Cc3ccccc3)cc1)[C@@H]2CO,-29.1,14.4,59.6,.,.,.,.
CN1C(=O)c2cc(NC(=O)c3cccc(Cl)c3)ccc2OC[C@H]2O[C@@H](CC(=O)NC3CCCCC3)CC[C@H]21,-9.8,-2.4,106.7*,103.6*,44.6,26.9,37.7*
O=C(NC1CCC1)[C@@H]1[C@@H](CO)[C@@H]2Cn3c(ccc(-c4ccc(F)cc4)c3=O)[C@@H]2N1Cc1ccccn1,.,-2.8,32.9,.,.,.,.
N#C[C@@H]1[C@@H](c2ccc(C#Cc3ccccc3F)cc2)[C@H](CO)N1C(=O)C1CCC1,-43.9,8.9,92.5,.,.,.,.
O=S(=O)(c1ccccc1)N1C[C@@H]2[C@H](c3ccccc31)[C@H](CO)N2Cc1ccc2c(c1)OCO2,-31.9,1.2,110.5*,105.4*,61.2,24.0,13.4
C[C@@H]1CN([C@H](C)CO)S(=O)(=O)c2ccc(C#Cc3ccccc3)cc2O[C@@H]1CN(C)C(=O)Cc1ccccn1,-71.4,0.5,?,108.6*,73.4,23.9,58.5*
CN(C)C(=O)c1cccc(-c2ccc3c(c2)[C@@H]2[C@@H](CCN2C(=O)c2ccc4c(c2)OCO4)[C@@H](CO)N3)c1,-1.3,4.3,30.3,.,.,.,.
